The campaign covered roughly 5,500 compounds. About 2,000 (36%) were called active. About 18% were inconclusive and are not listed. No stated cut-off is given here; in the data, active means normalized growth mostly below about 0.91 (no sharp cut-off); inconclusive means no clear call, values can overlap the other calls; inactive means mostly above about 0.92. The list shows a part of the results.
Test: chemical genetic growth profiling, strain panel (AID 1159580);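 further: tested at 20 µM; growth read once vehicle control cultures reached saturation at 30 °C; 1 = growth at the plate median or of vehicle wells; lower values mean less growth of the strain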
Conditions: S. cerevisiae deletion strains, growth OD

Measured: normalized growth

COP(=S)(OC)Oc1ccc(Sc2ccc(OP(=S)(OC)OC)cc2)cc1
inactive: locus YAL021C, strain ccr4, hits give low values 1 | locus YAL026C, strain drs2, hits give low values 1 | locus YAL030W, strain snc1, hits give low values 0.999 | locus YBL061C, strain skt5, hits give low values 1.01 | locus YBR009C, strain hhf1, hits give low values 1.01 | locus YBR023C, strain chs3, hits give low values 1.01 | locus YBR171W, strain sec66, hits give low values 0.992 | locus YBR231C, strain swc5, hits give low values 1 | locus YBR279W, strain paf1, hits give low values 1.01 | locus YCL011C, strain gbp2, hits give low values 1 | locus YCL016C, strain dcc1, hits give low values 1.01 | locus YCL061C, strain MRC1, hits give low values 1.01 | locus YCL069W, strain vba3, hits give low values 1.01 | locus YCR088W, strain abp1, hits give low values 0.994 | locus YDL005C, strain med2, hits give low values 0.998 | locus YDL040C, strain nat1, hits give low values 1 | locus YDR001C, strain nth1, hits give low values 1.01 | locus YDR069C, strain doa4, hits give low values 1.02 | locus YDR137W, strain rgp1, hits give low values 1.02 | locus YDR159W, strain sac3, hits give low values 0.994 | locus YDR195W, strain ref2 0.976 | locus YDR297W, strain sur2, hits give low values 1 | locus YDR334W, strain swr1, hits give low values 1.01 | locus YDR335W, strain msn5, hits give low values 1.01 | locus YDR392W, strain spt3, hits give low values 0.993 | locus YEL003W, strain gim4, hits give low values 1.01 | locus YEL037C, strain rad23, hits give low values 1 | locus YEL061C, strain CIN8 (second series), hits give low values 1 | locus YER015W, strain faa2, hits give low values 1 | locus YER016W, strain bim1, hits give low values 1 | locus YER111C, strain swi4, hits give low values 1 | locus YER155C, strain BEM2 (second series), hits give low values 1 | locus YFR010W, strain ubp6, hits give low values 1.01 | locus YGL167C, strain pmr1, hits give low values 0.998 | locus YGL173C, strain kem1, hits give low values 1 | locus YGL227W, strain vid30, hits give low values 1 | locus YGL240W, strain doc1, hits give low values 0.999 | locus YGL253W, strain hxk2, hits give low values 1 | locus YHR013C, strain ard1, hits give low values 0.986 | locus YHR027C, strain rpn1, hits give low values 1.01 | locus YHR030C, strain SLT2, hits give low values 0.973 | locus YHR079C, strain IRE1, hits give low values 1.01 | locus YHR142W, strain chs7, hits give low values 1.01 | locus YJL092W, strain hpr5, hits give low values 1 | locus YJL095W, strain BCK1 (second series), hits give low values 1 | locus YJL095W, strain BCK1, hits give low values 0.999 | locus YJL115W, strain asf1, hits give low values 1 | locus YJL129C, strain trk1, hits give low values 1.02 | locus YJL154C, strain vps35, hits give low values 1.01 | locus YJL164C, strain tpk1, hits give low values 1.02 | locus YJL166W, strain qcr8, hits give low values 1.01 | locus YJL187C, strain SWE1, hits give low values 1.01 | locus YJR066W, strain TOR1, hits give low values 0.946 | locus YKL160W, strain elf1, hits give low values 1 | locus YKR026C, strain gcn3, hits give low values 1 | locus YKR091W, strain srl3, hits give low values 0.997 | locus YLL001W, strain dnm1, hits give low values 1 | locus YLL026W, hits give low values 0.995 | locus YLL041C, strain sdh2, hits give low values 1 | locus YLR027C, strain aat2, hits give low values 1 | locus YLR113W, strain HOG1, hits give low values 0.977 | locus YLR221C, strain rsa3, hits give low values 1 | locus YLR258W, strain gsy2, hits give low values 1 | locus YLR262C, strain YPT6 (second series), hits give low values 1.04 | locus YLR320W, strain mms22, hits give low values 0.993 | locus YLR342W, strain FKS1, hits give low values 1.01 | locus YLR357W, strain rsc2, hits give low values 1.01 | locus YLR370C, strain arc18, hits give low values 1.01 | locus YLR384C, strain iki3, hits give low values 1 | locus YML120C, strain ndi1, hits give low values 1.01 | locus YMR058W, strain fet3, hits give low values 1.04 | locus YMR125W, strain sto1, hits give low values 1 | locus YMR129W, hits give low values 1.01 | locus YMR205C, strain PFK2, hits give low values 0.992 | locus YMR231W, strain pep5, hits give low values 1 | locus YNL071W, strain lat1, hits give low values 1.01 | locus YNL183C, strain NPR1, hits give low values 0.945 | locus YNL209W, strain ssb2, hits give low values 1.01 | locus YNL248C, strain rpa49, hits give low values 1 | locus YNL322C, strain KRE1 (second series), hits give low values 1 | locus YNR049C, strain mso1, hits give low values 1.01 | locus YOR001W, strain rrp6, hits give low values 1 | locus YOR070C, strain gyp1, hits give low values 1.01 | locus YOR080W, strain dia2, hits give low values 1 | locus YOR083W, strain WHI5, hits give low values 1.01 | locus YOR106W, strain vam3, hits give low values 0.999 | locus YOR231W, strain MKK1, hits give low values 0.984 | locus YOR265W, strain rbl2, hits give low values 1.02 | locus YOR270C, strain vph1, hits give low values 1.03 | locus YOR290C, strain snf2, hits give low values 1 | locus YPL051W, strain arl3, hits give low values 1.01 | locus YPL078C, strain atp4, hits give low values 1.01 | locus YPL106C, strain sse1, hits give low values 1.03 | locus YPL240C, strain hsp82, hits give low values 1 | locus YPL256C, strain CLN2, hits give low values 1.03

Source: PubChem BioAssay AID1159580 (chemical genetic matrix, 2015)
